Source: PubChem BioAssay (Broad Institute)
An excerpt weighted towards active compounds, which were near 2.1% of everything screened.
ERAP1 HTS inh – ERAP1 (human) enzyme inhibition; Q9NZ08; recombinant ERAP1, Leu-AMC fluorescence, 60 min; inhibition, % at 10.7 µM; 340,000 tested, 0.15% active;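 active = mean replicate inhibition of at least 30%, or all replicates individually reaching that 30% level; inactive = mean below 30% and not every replicate reaching it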
Target sequence (Q9NZ08 whole entry, looked up): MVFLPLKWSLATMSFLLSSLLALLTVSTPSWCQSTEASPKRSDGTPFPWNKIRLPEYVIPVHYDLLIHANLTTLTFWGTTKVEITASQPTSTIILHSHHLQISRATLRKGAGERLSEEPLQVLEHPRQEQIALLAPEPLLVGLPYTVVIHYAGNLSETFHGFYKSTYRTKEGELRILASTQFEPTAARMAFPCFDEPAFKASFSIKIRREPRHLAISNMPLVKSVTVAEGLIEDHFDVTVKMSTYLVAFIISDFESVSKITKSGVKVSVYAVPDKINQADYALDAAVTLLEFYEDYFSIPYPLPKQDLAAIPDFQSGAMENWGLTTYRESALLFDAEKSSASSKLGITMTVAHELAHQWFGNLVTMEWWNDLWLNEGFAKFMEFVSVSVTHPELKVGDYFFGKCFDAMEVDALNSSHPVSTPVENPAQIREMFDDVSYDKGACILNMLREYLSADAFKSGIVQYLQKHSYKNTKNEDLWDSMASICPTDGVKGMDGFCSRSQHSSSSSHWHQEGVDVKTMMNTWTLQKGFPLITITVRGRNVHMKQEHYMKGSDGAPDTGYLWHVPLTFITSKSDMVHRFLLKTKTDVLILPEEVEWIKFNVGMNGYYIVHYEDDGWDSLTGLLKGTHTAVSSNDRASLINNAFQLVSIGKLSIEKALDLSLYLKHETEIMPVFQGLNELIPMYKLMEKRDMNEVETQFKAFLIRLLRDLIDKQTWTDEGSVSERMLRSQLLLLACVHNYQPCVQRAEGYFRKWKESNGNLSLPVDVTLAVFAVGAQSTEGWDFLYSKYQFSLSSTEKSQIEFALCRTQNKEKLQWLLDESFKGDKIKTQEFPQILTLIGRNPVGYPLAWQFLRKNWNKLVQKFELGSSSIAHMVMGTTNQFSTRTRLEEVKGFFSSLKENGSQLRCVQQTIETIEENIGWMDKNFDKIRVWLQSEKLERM
PvdQ inh – blocks Pseudomonas aeruginosa PvdQ acylase activity. 340,000 tested, 0.063% active. purified PvdQ acylase, fluorescence plate reader. inhibition, % at 10 µM. AID 488965; in the data active = inhibition above about 30%, passing the limit was not always enough
CFTR F508del cor – correctors of CFTR F508del function in bronchial epithelial cells | CFBE cells, YFP halide quenching; stimulated with forskolin plus potentiator P3; % fluorescence drop versus neutral controls | activity (quench increase), % at 7.58 µM | 350,000 tested, 0.36% active;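 active = mean added fluorescence quench of at least 8% versus neutral control, with both replicates also reaching 8%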;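 note: cells transiently co-express mutant CFTR-F508del with the halide-sensitive YFP; corrector assay measuring rescue of mutant channel to the surface after 24 h compound exposure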
ARNT-TACC3 inh – ARNT/TACC3 interaction disruption | inhibition, % at 9.99 µM | AlphaScreen His-ARNT PAS-B/GST-TACC3 binding, luminescence; TACC3 fragment carries E629A point mutation | AID 623870 | 390,000 tested, 0.66% active;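 active = mean inhibition of replicates at least 50% and at least half of replicates each reaching 50%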
rRNA inh HTS – inhibits bacterial ribosomal RNA function over humanized ribosomes | E. coli WT GFP vs humanized-ribosome RFP mutants, fluorescence, 24 h; hits give low values; DMSO median 0, no signal -100 | GFP signal change (wild-type ribosome), % (no concentration beside the values) | 350,000 tested, 1.6% active;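 active = significant combined selectivity score with lowered wild-type GFP, culture density cut under 30%, mutant RFP and density less affected; inactive = any of these conditions unmet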
Hits are given with their value; i = inactive; nt = not tested or not shown; + = active, no number.

SMILES	ERAP1 HTS inh	PvdQ inh	CFTR F508del cor	ARNT-TACC3 inh	rRNA inh HTS
O=C(Cc1ccccn1)N1CC2(C1)[C@@H](c1ccccc1)[C@@H](CO)N2Cc1ccccn1	i	nt	i	nt	i
COc1cc2c(cc1OC)-c1c(OC)c(OC)cc3c1C(C2)N(C)CC3 (configuration not stated)	i	i	i	i	nt
COc1ccc(/C=C2/C(=O)NC(=O)N(c3ccccc3)C2=O)cc1CN1C(=O)c2ccccc2C1=O	nt	i	nt	i	nt
Fc1cccc(CN2CCN(c3ccc(Cl)cc3)CC2)c1	i	i	i	i	i
O=C(N/N=C/c1c(O)n(CCc2ccc(F)cc2)c(=O)[nH]c1=O)c1ccccc1	i	nt	i	nt	nt
C[C@]12CCC(=O)C=C1CC[C@@H]1[C@@H]2CC[C@]2(C)C(=O)CC[C@@H]12	i	i	i	i	i
Nc1ccc(Cl)c(Cl)c1	i	i	12.3	i	i
COc1cc2c(cc1OC)-c1c3c(cc4c1[C@@H](C2)N(C)CC4)OCO3	i	i	i	35.3	i
Cn1c(O)c(C(c2ccccn2)c2c(O)n(C)c(=S)n(C)c2=O)c(=O)n(C)c1=S	nt	i	nt	i	nt
COc1cccc(N2CCN(Cc3ccc(Cl)cc3)CC2)c1	i	i	i	i	-33.4
COc1cc([C@@H]2c3cc4c(cc3[C@@H](OC)[C@H]3COC(=O)[C@H]23)OCO4)cc(OC)c1O	i	i	9.3	i	i
COCC(=O)N1[C@@H]2c3ccc(C4=CCCC4)c(=O)n3C[C@H]1[C@H](CO)[C@H]2C(=O)OC	i	nt	i	i	i
COc1ccc(-c2ccc([C@@H]3[C@@H](CO)N4CCCCN(C(=O)Cc5ccccc5)C[C@H]34)cc2)cc1	nt	nt	i	i	i
COc1cccc(N2CCN(Cc3cccc(Cl)c3)CC2)c1	i	i	i	i	-24.2
O=C(N/N=C/c1c(O)n(CCc2ccccc2)c(=O)[nH]c1=O)c1ccncc1	nt	i	nt	74.5	nt
CCCN1[C@@H]2Cn3c(ccc(-c4cccc(C(=O)N(C)C)c4)c3=O)[C@H]1[C@@H](C(=O)OC)[C@@H]2CO	i	nt	nt	i	i
Cc1ccc(-n2c(O)c(/C=N/NC(=O)c3ccncc3)c(=O)[nH]c2=O)cc1C	i	i	i	62.5	i
COC(=O)[C@H]1[C@H](CO)[C@H]2Cn3c(ccc(C4=CCCC4)c3=O)[C@@H]1N2CC1CCCCC1	i	nt	i	i	i
FC(F)(F)CN1C[C@@H]2C(c3ccc(Br)cc3)[C@H](C1)N2CC1CC1 (some centres not stated)	nt	nt	nt	nt	i
CC=Cc1ccc2n(c1=O)C[C@H]1[C@H](CO)[C@@H](C(=O)OC)[C@@H]2N1C(=O)CC (mixture of isomers)	i	nt	nt	i	i
COc1cccc(OC)c1C1=NCC(=O)Nc2c1oc1ccc(Br)cc21	i	i	i	i	-28.1
COc1ccccc1-n1c(Cc2ccccc2)nc2ccccc2c1=O	i	i	i	i	-22.4
O=C(N/N=C/c1c(O)n(Cc2ccccc2)c(=O)[nH]c1=O)c1ccccc1O	nt	i	nt	62.6	nt
O=C(Cc1ccccc1)N1CC2(C1)[C@H](c1ccccc1)[C@H](CO)N2Cc1cccc(F)c1	i	nt	i	nt	i
COc1ccc(SCC2CN(C)CCC2c2ccc(F)cc2)cc1 (configuration not stated)	i	i	i	i	-33.5
SMILES	ERAP1 HTS inh	PvdQ inh	CFTR F508del cor	ARNT-TACC3 inh	rRNA inh HTS
CC(C)CC#Cc1ccc([C@@H]2[C@H](CO)N3CCCCN(C(=O)Cc4ccccn4)C[C@@H]23)cc1	i	nt	i	i	i
O=C(N/N=C/c1c(O)n(CCc2ccc(F)cc2)c(=O)[nH]c1=O)c1ccncc1	i	i	i	65.4	i
O=C(c1ccc(N2CCCCC2)c([N+](=O)[O-])c1)N1CCC2(CC1)OCCO2	i	i	i	i	i
COc1ccc(C=C2C(=O)NC(=S)NC2=O)cc1OC	36.9	i	i	i	i
COc1cc2c(cc1O)C[C@H]1NCCc3cc4c(c-2c31)OCO4	i	i	i	52.0	i
NC(Cc1nc2ccccc2[nH]1)c1ccc(Cl)cc1 (configuration not stated)	i	i	i	i	-45.4
Cn1c(O)c(C(c2ccncc2)c2c(O)n(C)c(=S)n(C)c2=O)c(=O)n(C)c1=S	nt	i	nt	46.8	nt
CCOc1cc(C=C2C(=O)NC(=S)NC2=O)ccc1O	i	i	i	i	i
COc1ccc(Cn2c(O)c(/C=N/NC(=O)c3ccncc3)c(=O)[nH]c2=O)cc1	i	i	i	58.0	i
COc1cc(/C=C2/C(=O)NC(=O)N(c3ccccc3)C2=O)ccc1O	i	i	nt	+	i
Cc1nn(Cc2ccccc2)c(C)c1C(=O)OCC(=O)Nc1cccc(S(N)(=O)=O)c1	i	i	i	nt	-22.1
CC1CCCN(c2ccc(C(=O)N3CCC4(CC3)OCCO4)cc2[N+](=O)[O-])C1 (configuration not stated)	i	i	i	i	-29.5
COc1cccc(CC(=O)N2CCN(Cc3cccc(Cl)c3)CC2)c1	i	i	i	i	i
O=C(COC(=O)c1ccc(O)cc1)Nc1ccc(Cl)cc1C(=O)c1ccccc1	i	i	i	i	-43.1
COC(=O)[C@@H]1[C@@H](CO)[C@@H]2Cn3c(ccc(C4=CCCC4)c3=O)[C@H]1N2C(=O)CC1CC1	i	nt	i	i	i
OC[C@@H]1Nc2ccc(C#Cc3cccnc3)cc2[C@H]2NCC[C@@H]12	nt	nt	nt	nt	i
COc1ccc(C#Cc2ccc([C@@H]3[C@H]4CN(C(=O)Cc5cccnc5)CCCCN4[C@H]3CO)cc2)cc1	i	nt	i	i	i
CC(=O)Nc1ccc(C(=O)OCC(=O)Nc2ccc(Cl)cc2C(=O)c2ccccc2)cc1	nt	i	nt	i	nt
CCn1c(O)c(/C=N/NC(=O)c2ccccc2)c(=O)[nH]c1=S	i	i	i	63.1	i
COc1ccc(-n2c(-c3ccc(C)cc3)nc3ccccc3c2=O)cc1	i	i	i	i	-26.8
COc1ccc(Cn2c(O)c(/C=N/NC(=O)c3ccccc3)c(=O)[nH]c2=O)cc1	i	i	i	i	i
O=C(N/N=C/c1c(O)n(-c2cccc3ccccc23)c(=O)[nH]c1=O)c1ccncc1	i	i	i	68.2	i
C[N+]1(CC2COC(c3ccco3)O2)CCCCC1 (configuration not stated)	80.1	i	i	i	i
O=C(Cc1cccnc1)N1CCCCN2[C@H](C1)[C@@H](c1ccc(/C=C/c3ccccc3)cc1)[C@@H]2CO	i	nt	i	i	i
Cc1nn(Cc2ccccc2)c(C)c1C(=O)OCC(=O)Nc1cc(S(C)(=O)=O)ccc1Cl	i	i	i	i	i
COC(=O)[C@H]1[C@H](CO)[C@H]2Cn3c(ccc(C4=CCCCC4)c3=O)[C@@H]1N2Cc1cccnc1	i	nt	i	i	i
C[C@]12CCC(=O)C=C1CC[C@@H]1C2CC[C@]2(C)C(=O)CCC12 (some centres not stated)	i	i	i	i	-37.9
O=C(N/N=C/c1c(O)n(Cc2ccc(F)cc2)c(=O)[nH]c1=O)c1ccccc1O	i	i	i	nt	i
